{
  "source": "PubChem BioAssay AID1508600",
  "about": "(Functional Genomics Laboratory (NCATS/FGL), 2020)",
  "note": "About 3,700 (7%) of roughly 53,000 sequences were called active. Many of the other results were omitted from the sample, so actives are more common in it than they were. A number with no mark means an inactive call.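 Rule for the calls: active = gene knockdowns whose robust z-score for IL-1 alpha signal is at least 2 or at most -2, so actives lie on both sides; inactive = the rest.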",
  "data": [
    {"experiment": "Components of the Cytosolic LPS Sensing Pathway: Gene Identification via Genome-wide siRNA Screen;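 note: robust z of the log signal after scaling to non-targeting control siRNA wells of the plate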", "settings": "RAW264.7 macrophages, IL-1a HTRF, actives lie on both sides, screened at 100 nM (by protocol), cells primed 5 h with Pam3CSK4 first", "method_in_brief": "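Supernatant IL-1a by HTRF from RAW264.7 cells primed with Pam3CSK4 (5 hours) and transfected with LipidA (24 hour) after 48h siRNA knockdown at 100 nM; cell viability checked with CellTiter-Glo.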", "values": [
      {"sequence": "GGGAGGACAGUCAUUGGUUTT against Phldb1", "z-score": -1.84},
      {"sequence": "GGCAUCAAGUCCAUUUUUGTT against Slc12a4", "z-score": 0.108},
      {"sequence": "GGACUUAUCUCAUCCAAGATT against Gm9946", "z-score": 0.39},
      {"sequence": "CCACAGGGAGACAUGAUAUTT against Coprs", "z-score": -0.292},
      {"sequence": "GUACCUCAGAGCUCUGCAUTT against Helt", "z-score": -0.292},
      {"sequence": "GGCACAAGUCCAUGUUGUUTT against Emg1", "z-score": -0.161},
      {"sequence": "GGACAUAUUGGAUGGUGAUTT against Usp2", "z-score": -0.847},
      {"sequence": "GCAUUGUGCUGAUGUGCGGTT against Ap1ar", "z-score": "3.01 (active)"},
      {"sequence": "CCUACAUCAGGUCAGCAAGTT against Mrto4", "z-score": 1.26},
      {"sequence": "GCCUAUGACUACCUCGAGUTT against Rhob", "z-score": "-2.01 (active)"},
      {"sequence": "GGCAGAACGGAAUAAAAUGTT against Stag2", "z-score": "-3.03 (active)"},
      {"sequence": "GGAACAUUCUAGAAUCUGUTT against Rps6kb2", "z-score": 0.986},
      {"sequence": "GGAUUGUCCUUGAUGGCUGTT against Plek2", "z-score": -0.116},
      {"sequence": "GGGAUCAUCUCUUUUGCUGTT against Olfr720", "z-score": -1.33},
      {"sequence": "GGUCUUCUACAACUCGGAATT against Sgpp1", "z-score": -0.146},
      {"sequence": "CCCAUUUGCUCUGUGGAUCTT against Tha1", "z-score": 0.289},
      {"sequence": "GGUGGAAUUUUCAACUUACTT against Nkx3-1", "z-score": "5.36 (active)"},
      {"sequence": "GGGAAUGGGUCUUGUAAACTT against Ppat", "z-score": -1.4},
      {"sequence": "GGAGGCAGCAGUUAUUGUGTT against Ly6a", "z-score": -0.486},
      {"sequence": "GGAAGUUGACAAAAUAGUGTT against Dlgap5", "z-score": 0.389},
      {"sequence": "GGGCCCAGAUUUCAAUGGGTT against Car14", "z-score": 0.379},
      {"sequence": "CGUGGAAUGAAGAUUGUCCTT against Hsd17b12", "z-score": 0.284},
      {"sequence": "CGCACAUGUAGUUAAUAAATT against Iqcg", "z-score": -0.96},
      {"sequence": "GGGAAAUUAUUACCAAAAGTT against N4bp1", "z-score": -0.83},
      {"sequence": "GGCAACACACUGUCAUUUCTT against Il9", "z-score": -1.06},
      {"sequence": "GGAGAAGCAUUAUUUUGAATT against Myb", "z-score": 0.798},
      {"sequence": "GGUCUCUGUUGCUUUGACUTT against Tgoln1", "z-score": "4.13 (active)"},
      {"sequence": "GGCAGGCAACCAAUCAAAUTT against Npepps", "z-score": 1.29},
      {"sequence": "GGCACAGAGAACAAUACUUTT against Npy5r", "z-score": -0.128},
      {"sequence": "GCUUCUGUGGGCAACAGUUTT against Cryba1", "z-score": 0.0577},
      {"sequence": "CGAAACUUACCAGGAGUCGTT against Ttyh2", "z-score": "-2.31 (active)"},
      {"sequence": "CCAAAAGUCACGUUUCUCATT against Per2", "z-score": "-2.09 (active)"},
      {"sequence": "GCUUUCCACCACGUACUGATT against Plekha6", "z-score": -0.0754},
      {"sequence": "GGUAGCGAUGUUUUCUUAUTT against Nt5dc3", "z-score": 1.66},
      {"sequence": "CUCUAGCUACUAUUUUCUCTT against Olfr824", "z-score": -1.57},
      {"sequence": "GCCAUUAAGGAAAUGUUCUTT against Olfr426", "z-score": -0.969},
      {"sequence": "GGAAUAUGUUUAGCAUCUGTT against Mfsd5", "z-score": -0.437},
      {"sequence": "CGAGCUUUCUUCGUACACCTT against Dvl2", "z-score": -1.74},
      {"sequence": "GGAAAACUCAAAGUGCUGATT against Paqr7", "z-score": 0.512},
      {"sequence": "CCCUGACCUUGUGGUAGAATT against Aspdh", "z-score": -0.165},
      {"sequence": "GGGAAGAGUGGUGCAAUGATT against Olfr155", "z-score": 0.835},
      {"sequence": "GGAACAGUAUAUAAGUUCATT against Hcfc2", "z-score": -0.593},
      {"sequence": "CGAGCUAACAGCAUUGCUGTT against Ajuba", "z-score": 0.532},
      {"sequence": "CGUAUCUUAUAUCAGGAAATT against Trem1", "z-score": 0.513},
      {"sequence": "CGGUCAUUUGAAGUAGGAATT against Pwwp3a", "z-score": 0.76},
      {"sequence": "GCUUCUUCCUUAGAUGGCATT against Kcnb1", "z-score": -1.32},
      {"sequence": "GGUGGAGAAGCUCAUUGCUTT against Zap70", "z-score": 0.444},
      {"sequence": "CCAUAUGUGAUUUGUCUUGTT against Cacnb2", "z-score": -0.706},
      {"sequence": "CCACAGAGUUCCUAUACAATT against Pfkl", "z-score": "-2.52 (active)"},
      {"sequence": "GAGACAGAUAGGCAGAAAATT against Olfr478", "z-score": -1.02},
      {"sequence": "GGCCUUCAUGGAUUAUACCTT against Serpinb9", "z-score": "2.09 (active)"},
      {"sequence": "CCAGAGUACAGUGUAGUCATT against Hspb6", "z-score": 0.508},
      {"sequence": "GGUAUAGCCACAGGUACAUTT against Phxr5", "z-score": -0.368},
      {"sequence": "GGAAUUAUAAAAGACCACGTT against Kctd12b", "z-score": "2.39 (active)"},
      {"sequence": "GGAGGUGGUGUUUAUACCATT against Scrn2", "z-score": 0.728},
      {"sequence": "GCUCCGUAAGAAGUCUCGUTT against Dhx16", "z-score": -0.676},
      {"sequence": "GCUUGACCUUUUUACUCCUTT against Siglece", "z-score": 0.262},
      {"sequence": "GGUCUUCAAUUUCUUCAAATT against 4930430F08Rik", "z-score": 0.928},
      {"sequence": "GGCCCAGCAAAAAAAGAAGTT against Usp46", "z-score": -0.397},
      {"sequence": "GGUACUUCCUCAUUUACCUTT against Zdhhc4", "z-score": 0.541},
      {"sequence": "CCAGUAAACCGAGACCAUUTT against Nsfl1c", "z-score": "2.02 (active)"},
      {"sequence": "GGUCAGGUUGCCAAGAAGGTT against Sbds", "z-score": 1.59},
      {"sequence": "GGUGUCAAGAAGAAUGUCCTT against Megf11", "z-score": "3.2 (active)"},
      {"sequence": "GCUCCUAUCCACAAUGCUGTT against Radil", "z-score": -0.0853},
      {"sequence": "GUCCGUCUCGGAGAAAUGUTT against Ccdc106", "z-score": "-2.28 (active)"},
      {"sequence": "GGUCCUAUUUCGGAGCUUUTT against Tnfsf14", "z-score": 0.365},
      {"sequence": "GCUACUAUUGUGUUCUGAATT against Drd1", "z-score": "2.24 (active)"},
      {"sequence": "GGAUUGCAUUAGGAAAGAATT against Fancl", "z-score": 0.0536},
      {"sequence": "GCAGACAGAAGAACACCAGTT against 1700024G13Rik", "z-score": -0.177}
    ]}
  ]
}
